Unmarked numbers belong to inactive results. Inconclusive results are not listed. Where a call stands in place of a potency, no number is given. The source made the active and inactive calls. The call rests on the fitted dose curve; in most records, active means well fitted curve in the direction sought with a large enough effect; inconclusive means small, poorly fitted or top-dose-only effect, or another doubt; inactive means no such curve, though single readings can be large; an effect the other way counts as inactive or inconclusive.
Legend:
[1] = molecular target: Glutathione peroxidase 1 (Homo sapiens) (UniProt P07203); experiment: Primary qHTS Assay for Inhibitors of Recombinant Selenoprotein Glutathione Peroxidase 1 (GPX1) (AID 1845191); further: nearly all actives have a fitted effect of over 65% in size
Procedure, shortened: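 GR-coupled assay: compounds preincubated 30 min at room temperature with GPX1, then reaction started with CHP; final 10 nM GPX1, 1 mM GSH, 0.5 mM CHP, 0.5 mM NADPH, 100 nM GR, 0.01% BSA, pH 7.5 Tris buffer. NADPH fluorescence (340/450 nm) read at 0 and 15 min.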

[2] = molecular target: Phospholipid hydroperoxide glutathione peroxidase GPX4 (Homo sapiens) (UniProt P36969); experiment: Primary qHTS Assay for Inhibitors of Recombinant Selenoprotein Glutathione Peroxidase 4 (GPX4) (AID 1845192); further: nearly all actives have a fitted effect of over 65% in size; on activity change, negative = inhibition: series mostly up to about 50 µM
Procedure, shortened: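 GR-coupled assay: recombinant GPX4 preincubated 30 min with compound at room temperature; final 200 nM GPX4, 1 mM GSH, 0.5 mM cumene hydroperoxide, 0.5 mM NADPH, 100 nM GR, 0.01% BSA, pH 7.5 Tris. NADPH fluorescence (340/450 nm) read at 0 and 15 min.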

[3] = molecular target: Luciferin 4-monooxygenase (Photinus pyralis) (UniProt P08659); experiment: Primary firefly luciferase (FLuc) qHTS assay for identification of artifact compounds. (AID 1845220); further: nearly all actives have a fitted effect of over 60% in size; on activity change, negative = inhibition: series mostly up to about 54 µM
Procedure, shortened: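 Enzymatic FLuc inhibition assay: compounds pre-exposed to luciferin/ATP (10 uM each) for 15 min, then purified P. pyralis enzyme at 10 nM added. Read-out: luminescence at 5 min.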

[4] = Primary fluorescence-based thiol-reactive (MSTI) qHTS assay for identification of artifact compounds. (AID 1845221); further: nearly all actives have a fitted effect of over 65% in size; further: potency means the concentration at half of the fitted maximal effect;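 on activity change, negative = thiol reactive: series mostly up to about 54 µM; thiol-reactive compounds lower the probe fluorescence signal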
Procedure, shortened: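 A multi-concentration qHTS design tested compounds against 4 uM MSTI, pH 7.4 phosphate-buffered saline. Plates were protected from light for 1 h at room temperature before imaging fluorescence.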

[5] = tested on: Nanoluciferase (engineered Oplophorus gracilirostris luciferase); experiment: Primary Nanoluciferase (NLuc) qHTS assay for identification of artifact compounds. (AID 1845222);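 further: NLuc secreted into diluted conditioned medium of S16 cells; series mostly up to about 54 µM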
Procedure, shortened: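 S16 cell supernatant NLuc, 1:55; cpds qHTS; 15 min RT dark; Nano-Glo substrate 1:100, 5 min; luminescence; Hill fit of % inhibition.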

[6] = Primary redox qHTS assay for identification of artifact compounds. (AID 1845223)
Procedure, shortened: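 Amplex Red (25 uM) and HRP (250 mU/mL) in HBSS, with compounds for 15 min, then 250 uM DTT for 30 min, room temperature, dark. Fluorescence 525/598 nm read; normalized to DMSO and 10 uM DA3003; Hill fit.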

Chain of Phospholipid hydroperoxide glutathione peroxidase GPX4 (Homo sapiens) (P36969 whole entry, looked up): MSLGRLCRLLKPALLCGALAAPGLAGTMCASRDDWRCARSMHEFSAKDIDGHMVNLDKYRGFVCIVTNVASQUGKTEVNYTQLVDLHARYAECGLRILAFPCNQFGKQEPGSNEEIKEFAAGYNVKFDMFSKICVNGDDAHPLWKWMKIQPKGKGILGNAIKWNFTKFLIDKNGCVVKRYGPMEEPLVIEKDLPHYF
Chain of Glutathione peroxidase 1 (Homo sapiens) (P07203 whole entry, looked up): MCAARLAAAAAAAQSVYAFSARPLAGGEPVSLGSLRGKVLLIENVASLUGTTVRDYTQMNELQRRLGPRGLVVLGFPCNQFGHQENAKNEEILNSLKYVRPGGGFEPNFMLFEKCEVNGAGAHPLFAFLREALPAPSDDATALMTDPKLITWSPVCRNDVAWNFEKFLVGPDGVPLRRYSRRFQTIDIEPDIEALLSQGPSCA

SMILES | Potency [1] | Potency [2] | Potency [3] | Potency [4] | Potency [5] | Potency [6] | activity change, negative = inhibition [3] | activity change, negative = thiol reactive [4] | activity, negative = inhibition [5] | redox activity (% of DA3003) [6]
C=C1C(=O)OC2/C=C(\COC(C)=O)CC/C=C(\C=O)CC(OC(=O)CC(C)C)C12 (centres undefined) | inactive | inactive | inactive | inactive | inactive | inactive |  |  |  | 
Fc1ccc(CN2CCC(Nc3ccc(C(F)(F)F)nn3)CC2)cc1F | inactive | inactive | inactive | inactive | inactive | inactive |  |  |  | 
CC1OC(=O)C[C@@H]2C(C(=O)O)=CO[C@@H](O[C@H]3O[C@H](CO)[C@@H](O)[C@H](O)[C@H]3O)[C@H]12 (some centres undefined) | inactive | inactive | inactive | inactive | inactive | inactive |  |  |  | 
C/C=C(\C)C(=O)O[C@@H]1[C@@H](C)[C@]2(O)[C@@H]3C=C(C)C(=O)[C@H]3CC(CO)=C[C@H]2C2C(C)(C)[C@@]21OC(=O)C(C)CC (some centres undefined) | inactive | inactive | inactive | inactive | inactive | inactive |  |  |  | 
Cc1ccc(C2(C(=O)N3CCC(n4nc(-c5ccccc5)oc4=O)CC3)CC2)cc1 | inactive | inactive | inactive | inactive | inactive | inactive |  |  |  | 
CC(CCC1(O)OC2CC3C4CC=C5CC(O[C@@H]6O[C@H](CO)[C@@H](O[C@@H]7O[C@@H](C)[C@H](O)[C@@H](O)[C@H]7O)[C@H](O)[C@H]6O[C@@H]6O[C@@H](C)[C@H](O)[C@@H](O)[C@H]6O)CCC5(C)C4CCC3(C)C2C1C)CO[C@@H]1O[C@H](CO)[C@@H](O)[C@H](O)[C@H]1O (some centres undefined) | inactive | inactive |  |  |  |  | -3.06% [at 11.6 µM] | 218% [at 11.5 µM] | 2.85% [at 11.6 µM] | 12.7% [at 11.5 µM]
C=C1C(=O)O[C@@H]2[C@H]3C(C)=CC(=O)C3=C(C)CC[C@@H]12 | inactive | inactive | inactive | inactive | inactive | inactive |  |  |  | 
Cc1cc(N2CCN(C(=O)Oc3ccc(-c4ccccc4)cn3)CC2)c2ccccc2n1 | inactive | inactive | inactive | inactive | inactive | inactive |  |  |  | 
CCC(C)C1NC(=O)C(Cc2ccccc2)NC(=O)C(CCCCCC(=O)C(O)CO)NC(=O)C2CCCCN2C1=O (centres undefined) | inactive | inactive | inactive | inactive | inactive | inactive |  |  |  | 
CC(=O)OC[C@]12[C@H](OC(C)=O)[C@H](OC(=O)c3ccccc3)[C@@H]3[C@@H](OC(C)=O)[C@]1(OC3(C)C)[C@H](C)C[C@H](OC(C)=O)[C@@H]2OC(=O)c1ccccc1 | inactive | inactive | inactive | inactive | inactive | inactive |  |  |  | 
CN(c1ccc(NC(=O)Nc2ccccc2)cc1)S(=O)(=O)c1cnn(-c2ccc(F)cc2)c1 | inactive | inactive | inactive | inactive | inactive | inactive |  |  |  | 
c1cc(-c2cnn3cc(-c4ccc(N5CCNCC5)cc4)cnc23)c2cccnc2c1 | inactive | inactive | inactive | inactive | inactive | inactive |  |  |  | 
O=C(NC[C@H](O)CN1CCc2ccccc2C1)c1ccnc(NC2CCC2)c1 | inactive | inactive | inactive | inactive | inactive | inactive |  |  |  | 
Cc1[nH]c2ccccc2c1CCNC(=O)c1cccs1 | inactive | inactive | inactive | 8.44 µM (active) | inactive | inactive |  |  |  | 
NC(=O)C1=CC2C3C=CC2C(OC3=O)O1 (centres undefined) | inactive | inactive | inactive | 15.8 µM (active) | inactive | inactive |  |  |  | 
Cn1cc(-c2cnn3c(N)c(Br)c([C@@H]4CCCNC4)nc23)cn1 | inactive | inactive | inactive | inactive | inactive | inactive |  |  |  | 
CCCc1cc2c(N3CCN(C4=NCC(C)(C)S4)CC3)ncnc2s1 | inactive | inactive | inactive | inactive | inactive | inactive |  |  |  | 
CO[C@H]1[C@@H](O)[C@H](O[C@H]2CC[C@@]3(C)C(CCC4C3CC[C@]35COC6(COC(=O)C6)C3CCC45O)C2)O[C@@H](C)[C@@H]1OC1OC(CO)C(OC2OC(CO)C(O)C(O)C2O)C(O)C1O (some centres undefined) | inactive | inactive |  |  |  |  | -4.26% [at 11.6 µM] | 77.5% [at 11.5 µM] | -0.128% [at 11.6 µM] | -0.0298% [at 11.5 µM]
COc1ccc(C(=O)Nc2c(Cl)cncc2Cl)cc1OC1CCCC1 | inactive | inactive | inactive | inactive | inactive | inactive |  |  |  | 
Cc1cccc(-c2[nH]ncc2-c2ccc(F)c(-c3cnn(CCO)c3)c2)n1 | inactive | inactive | inactive | inactive | inactive | inactive |  |  |  | 
Clc1ccc(Cn2c(Cc3ccccc3)nc3ccccc32)cc1 | inactive | inactive | inactive | inactive | inactive | inactive |  |  |  | 
C[C@H](CN(C)C)Oc1nc(Nc2cc3cccc(Cl)c3cn2)cnc1C#N | inactive | inactive | inactive | inactive | inactive | inactive |  |  |  | 
CC(C)S(=O)(=O)NC[C@H](C)c1ccc(-c2ccc(CCNS(C)(=O)=O)cc2)cc1 | inactive | inactive | inactive | inactive | inactive | inactive |  |  |  | 
COc1cc([C@H]2O[C@H](c3cc(OC)c4c(c3)OCO4)[C@H](C)[C@H]2C)cc(OC)c1OC | inactive | inactive | inactive | inactive | inactive | inactive |  |  |  | 
